# GPR151 ag – human GPR151 activation | hit rate 1% among 650,000 | AID 1508602 | Q8TDV0 | activation, % at 11.2 µM | PathHunter beta-arrestin GPR151 cells, luminescence; in the data active = activation above about 4.9%;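 also: 0% = median of compound wells and 100% = cells with positive control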
# FBW7 activator – activators of human E3 ligase FBW7; Q969H0; AlphaScreen FBW7–phospho-cyclin E peptide binding, activator screen; normalized activity (activation), % at 26.1 µM; hit rate 0.13% among 650,000; in the data active = normalized activity above about 1.9%;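 also: purified mutant Fbw7 with reduced substrate affinity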
# Target sequence (Q969H0 whole entry, looked up): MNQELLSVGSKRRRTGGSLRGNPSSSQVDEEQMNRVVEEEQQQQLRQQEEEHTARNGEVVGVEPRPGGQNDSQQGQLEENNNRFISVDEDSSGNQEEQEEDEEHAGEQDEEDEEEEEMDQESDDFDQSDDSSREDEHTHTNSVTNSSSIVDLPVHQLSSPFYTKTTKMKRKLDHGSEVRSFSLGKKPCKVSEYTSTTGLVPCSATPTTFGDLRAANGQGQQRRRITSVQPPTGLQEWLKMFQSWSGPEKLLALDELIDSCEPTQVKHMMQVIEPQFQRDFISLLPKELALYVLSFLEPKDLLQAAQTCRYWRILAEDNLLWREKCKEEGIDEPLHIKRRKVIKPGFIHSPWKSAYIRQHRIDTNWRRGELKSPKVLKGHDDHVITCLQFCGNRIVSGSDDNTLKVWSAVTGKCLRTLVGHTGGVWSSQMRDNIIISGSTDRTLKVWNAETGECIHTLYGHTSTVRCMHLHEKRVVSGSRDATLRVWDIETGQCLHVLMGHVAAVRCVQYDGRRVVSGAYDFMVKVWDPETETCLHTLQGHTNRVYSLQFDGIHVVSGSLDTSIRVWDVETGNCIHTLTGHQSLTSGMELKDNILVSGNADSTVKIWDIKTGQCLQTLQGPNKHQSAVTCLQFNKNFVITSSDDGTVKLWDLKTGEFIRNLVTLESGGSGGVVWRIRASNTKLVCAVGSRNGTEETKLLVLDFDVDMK
# MITF inh – human MITF inhibition, primary screen. O75030. AlphaScreen MITF homodimerization, bead proximity signal. inhibition, % at 2.6 µM. hit rate 0.91% among 650,000. AID 1259374; in the data active = inhibition above about 50%;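 also: 0% = vehicle wells with protein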
# TEAD-YAP inh – TEAD-YAP interaction inhibition. hit rate 1.4% among 640,000. AID 1259422. HEK-TIYL cells, TEAD-Gal4/YAP UAS-luciferase luminescence. inhibition, % at 9.12 µM; in the data active = inhibition above about 32%;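 also: 0% = median of test compound wells and 100% = reference inhibitor wells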
# Starred values were filed as active, the others as inactive. This is a sample that favours compounds with a hit; in the whole collection about 3.5% have one here.
SMILES,GPR151 ag,FBW7 activator,MITF inh,TEAD-YAP inh
COc1ccc(N(/C=C2\Sc3ccccc3C2=O)C(=O)c2ccco2)cc1,-5,0,5,31
CCN1CCN(CCCNC(=O)CCCNC(=O)Cn2cnc3sc4c(c3c2=O)CCCC4)CC1,-1,0,17,6
O=C1CCCCC(=O)N(c2ccccc2)c2ccccc21,-1,0,-9,15
O=C1NCCN1C(=O)c1ccc(Cl)c([N+](=O)[O-])c1,0,0,1,7
Cc1noc(/C=C/c2ccco2)c1S(=O)(=O)N1CCC(C(=O)Nc2nccs2)CC1,0,0,58*,-12
Oc1c(Cl)cc(CN2CCCC2)c2cccnc12,-1,-1,113*,93*
CC1=CC(C)(C)N(C(=O)Cc2ccccc2)c2cc(C(c3ccccc3)(c3ccccc3)c3ccccc3)ccc21,2,0,-3,-5
CC(C)N(CCNc1nc(Nc2ccc(N3CCOCC3)cc2)nc2c1ncn2-c1ccsc1)C(C)C,-2,0,-2,39*
CN(C)c1ccc(NC(=S)c2ccccn2)cc1,-9,-1,33,93*
CC(c1ccon1)N(C)C(=O)c1cc(COc2cccc3cnccc23)on1 (configuration not stated),-1,0,14,34*
CCCNc1ccc2ncc(-c3cccc(C(C)=O)c3)n2n1,0,0,-16,34*
N#CC1=C(SCC(=O)Nc2ccccc2[N+](=O)[O-])NC(=O)CC1c1ccccc1F (configuration not stated),1,1,28,34*
CC(=O)Nc1ccc(Nc2ccnc(Nc3ccncn3)n2)cc1,4,0,10,-16
Nc1cc(=O)[nH]c2nnc(SCC(=O)O)n12,-1,0,-14,0
COc1ccc(-c2nc3ccccc3n2C)cc1,-8,0,12,32*
CCOC(=O)c1oc2c(O)c(O)ccc2c(=O)c1-c1nncn1-c1ccccc1,0,-1,82*,1
COc1ccc(-c2cc(C(=O)Nc3ccc(OC)cc3OC)no2)cc1,0,0,6,6
COC(=O)c1c(NC(=O)/C(C#N)=C/c2ccc(OC(C)C)c(OC)c2)sc(C)c1C,1,0,4,-4
Cc1nc2sc(C(=O)Nc3nc4ccccc4s3)c(N)c2c(C)c1C,2,0,8,96*
Cc1cc(C)nc(/N=C(\N)Nc2ccccc2-c2ccccc2)n1,1,0,1,43*
Cc1cc(NC(=O)/C(=C/c2cccc([N+](=O)[O-])c2)NC(=O)c2cccs2)ccc1Br,1,0,-11,2
CCOC(=O)C1=C(CN2CCC(C(N)=O)CC2)NC(=O)NC1c1cccs1 (configuration not stated),-1,2.6*,-9,-1
C=CCn1c(=NC(=O)C2=COCCO2)sc2cc(F)ccc21,-1,1.9*,-2,-15
COc1cc(C(=O)N2CCN(Cc3cccc(Oc4ccccc4)c3)CC2)cc(OC)c1OC,0,0,29,6
O=C(NCc1ccco1)c1cc2ccccn2n1,-2,0,-6,-31
SMILES,GPR151 ag,FBW7 activator,MITF inh,TEAD-YAP inh
O=C(c1cccc(N2CCCC2=O)c1)N1CCN(c2cccc(Cl)c2)CC1,0,0,1,44*
COCCN(CC(=O)NC1CCCCC1)C(=O)/C=C/C(=O)c1ccc(OC)cc1O,2,0,-2,49*
Cn1c(=O)oc2cc(S(=O)(=O)N3CCN(C4CCCCC4)CC3)ccc21,-1,0,4,-12
CC(=O)Nc1cccc(-c2cnc3c(N4CCN(C(=O)c5ccco5)CC4)nccn23)c1,-5,0,-9,93*
COc1ccc(OC)c(Cn2c(O)c(/C=C3\C=CC=N3)c(=O)[nH]c2=O)c1,2,0,6,40*
Clc1ccccc1CCNc1ncnc2ccccc12,0,0,11,35*
CC(=O)Nc1ccc(NC(=S)NC(=O)c2cccc(Cl)c2)cc1,2,0,1,-23
COc1ccc(-c2nc3ccccc3c(=O)n2-c2nc3ccccc3n2C)cc1,0,0,-9,88*
CC(C)=C1C2C=CC1C(C(=O)Nc1ccc(Cl)cc1)C2C(=O)O (configuration not stated),1,0,-1,-4
O=C(Nc1ccc(F)cc1)c1cccc(Cl)c1,-2,0,-5,-25
O=c1cc(Nc2ccc3c(c2)OCCO3)[nH]c(=O)n1C1CCCCC1,1,0,11,58*
O=C(NN=C1CCCCC1)c1n[nH]c2c1CCC2,-1,0,18,57*
CC(C)(C)C(=O)Cn1ccc(=N)c2ccccc21,-1,0,14,2
O=C(Nc1cc(-c2ccccc2OCc2ccccc2)ccn1)C1CCOC1 (configuration not stated),0,0,11,89*
CCOc1ccc(-c2cnc(NCc3ccccc3)n2C)cc1,0,0,29,3
O=C(CN(Cc1ccccc1)C(=O)C(=O)Nc1ccc2c(c1)OCO2)NC1CCCCC1,-2,0,-1,-1
O=C(CCC(=O)Nc1cc(C(F)(F)F)ccc1Cl)N/N=C\c1ccc(O)cc1O,2,0,10,44*
O=C(/C=C/c1ccco1)OCC(=O)N1CCCC1,3,0,17,3
COc1cc(CN2CCN(CCOCCO)CC2)c([N+](=O)[O-])cc1OC,-1,0,-28,1
COc1c(C)cc(C(=O)C2CCCN(S(=O)(=O)c3cccs3)C2)cc1C (configuration not stated),0,0,-4,52*
Nc1cc(N)nc(SCC(=O)NCCOc2ccccc2)n1,-1,2.2*,11,16
O=C1c2cccc3cccc(c23)C(=O)N1CCNCCO,0,0,-11,64*
CC(C)Oc1cc(O)c2c(=O)c(-c3ccc(O)cc3)coc2c1,0,0,3,57*
O=C1NC(=O)/C(=C\c2ccc(C(=O)O)cc2)N1,0,0,-7,7
CCOC(=O)C(=O)NC(Cc1ccccc1)c1ccccc1 (configuration not stated),1,0,13,2
Fc1cccc(-n2c(N3CCOCC3)n[nH]c2=S)c1,1,0,13,-2
COC(C(=O)Nc1ccccc1C(=O)O)c1ccccc1 (configuration not stated),0,0,12,4
Cc1ccnc(Nc2nc(-c3ccccn3)cs2)c1,-3,-2,103*,73*
CCc1ccc2nc(N3CCCC(C(=O)O)C3)sc2c1 (configuration not stated),0,0,9,58*
Cc1ccc(NC(=O)CSc2nc3ccccc3[nH]2)c(C)c1,0,0,2,14
